Out of some 360,000 compounds screened, about 3,700 (1%) were called active. Cut-off read from the data, not from the text of the source: active = activation above about 30%; inactive = the rest. What follows is part of a selection rich in actives, with near analogues and random picks from the rest.

The text below walks through data of PubChem BioAssay AID504660 (National Center for Advancing Translational Sciences (NCATS), 2011).

For this assay, the target named is D(1A) dopamine receptor (Homo sapiens) (UniProt P21728). Nature of the assay: Allosteric Agonists of the Human D1 Dopamine Receptor: qHTS. Note: 0% is about no effect. The following applies: HEK293 T-REx D1 cells, calcium flux, agonist mode; at 2 µM; stronger effect = higher value. In outline: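 Tetracycline-induced HEK293 TREx D1 cells, force-coupled to calcium signalling, were dye-loaded with a no-wash calcium kit. Compound was pin-added after a 10 s baseline. Fluorescence was read kinetically at 1 cycle/s for 180 s, with calcium rises flagged as agonism.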
Chain of D(1A) dopamine receptor (Homo sapiens) (P21728 whole entry, looked up): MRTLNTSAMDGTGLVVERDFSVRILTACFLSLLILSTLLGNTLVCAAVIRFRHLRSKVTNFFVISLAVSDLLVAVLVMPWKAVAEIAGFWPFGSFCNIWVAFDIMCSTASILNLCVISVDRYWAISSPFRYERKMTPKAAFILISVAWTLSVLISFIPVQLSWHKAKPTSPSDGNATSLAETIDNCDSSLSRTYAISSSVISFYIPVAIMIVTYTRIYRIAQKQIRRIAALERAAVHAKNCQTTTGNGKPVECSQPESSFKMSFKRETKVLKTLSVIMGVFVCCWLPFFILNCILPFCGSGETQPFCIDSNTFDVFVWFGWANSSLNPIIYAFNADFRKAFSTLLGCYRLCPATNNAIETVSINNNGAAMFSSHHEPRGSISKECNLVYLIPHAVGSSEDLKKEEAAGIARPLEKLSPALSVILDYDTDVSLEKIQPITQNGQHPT
For the compound `CCOc1ccc(S(=O)(=O)c2cn(Cc3ccccc3)c3ccc(OCC)cc3c2=O)cc1`, the activation was 1.46% (inactive).

Take `Cn1c(=O)c2c(nc(SCC(=O)Nc3ccc(F)cc3)n2Cc2ccc(Cl)cc2)n(C)c1=O`: the activation was -0.966% (inactive).

For the compound `COc1cc(CNC2CCCCC2)c(Br)cc1OC1CCCC1`, the activation is 10.2% (inactive).

Turning to `O=C(NC1CCCC1)c1cc(-c2ccccc2)on1`, the activation is 0.117% (inactive).

For the compound `COc1ccccc1CNC(=O)c1ccc(CS(=O)c2ccccc2Cl)o1` (stereo unspecified), the activation was 6.51% (inactive).

Consider `COCCCNC(=O)c1c(NC(=O)c2cc(=O)c3cc(C)c(C)cc3o2)sc2c1CCCC2`, for which the activation is -1.72% (inactive).

As to `CC(=O)n1c(C=Nc2ccccc2)c(O)c2ccccc21`, the activation was 52.3% (active).

For `CC1Cc2cc(S(=O)(=O)CCC(=O)NCc3ccc(Cl)cc3)ccc2N1C(=O)C1CC1` (stereo unspecified), the activation was 14% (inactive).

`CC(=O)N1CCN(C(=O)c2cc(-c3ccc(Cl)s3)nc3ccccc23)CC1`: the activation was -0.053% (inactive).

As for `Cc1cc(C)cc(OCC(=O)NCc2cc(C)nc3ccccc23)c1`, the activation is -0.104% (inactive).

`COC(=O)c1ccc(NC(=O)c2cc(S(=O)(=O)N3CCC(C)CC3)cn2C)cc1`: the activation was 6.51% (inactive).

`CCc1ccc(CNCc2c(C(=O)O)n(Cc3ccc(F)cc3Cl)c3cc(OC)ccc23)cc1`: the activation was 0.499% (inactive).

Turning to `Cc1ccccc1CNC(=O)C1CCCN(S(=O)(=O)N(C)c2ccc(F)cc2)C1` (stereo unspecified), the activation is 2.76% (inactive).

As to `CCc1ccc(NC(=O)CCCc2nnc3n(CCCOC)c(=O)c4sccc4n23)cc1`, the activation was 2.87% (inactive).

Turning to `Cc1ccc2[nH]c3c(c2c1)CN(C(=O)CN1CCN(c2ccccc2)CC1)CC3`, the activation was 0.149% (inactive).

As for `COC(=O)c1cccc(NC(=O)CSc2nc(C)cc(=O)[nH]2)c1`, the activation was 1.14% (inactive).

Take `CC(=O)c1ccc(NC(=O)c2nc(-c3ccc(C)cc3)n3c2CCCCC3)cc1`: the activation is 2.3% (inactive).

With `O=C(NC1CC(=O)N(c2ccc(F)cc2)C1)c1cccs1` (stereo unspecified), the activation is 1.75% (inactive).

As to `CCCN(CCC)S(=O)(=O)c1ccc(C(=O)N2CC3CCC(CC3)C2)cc1`, the activation was 37.1% (active).

Take `FC(F)(F)c1cc(-c2ccco2)nc(NCc2ccc(Cl)cc2)n1`: the activation was 7.88% (inactive).

Turning to `CC(NC(=O)COC(=O)c1ccc(Cl)cc1O)c1ccc(F)cc1` (stereo unspecified), the activation was 40% (active).

In the case of `COc1cccc(CNC(=O)c2ccc3c(c2)N(Cc2ccc(C(F)(F)F)cc2)C(=O)c2ccccc2S3)c1OC`, the activation is 7.24% (inactive).

In the case of `O=C(/C=C/c1ccc(F)cc1)NC(=S)NNC(=O)c1cccnc1`, the activation is 1.33% (inactive).

For `CCc1cccc(NC(=O)CN(c2ccc(C)c(C)c2)S(=O)(=O)c2ccsc2C(=O)OC)c1`, the activation is 3.48% (inactive).

In the case of `CN(C)c1ccc(C(=O)NCC(=O)OC(C(=O)Nc2cc(C(F)(F)F)ccc2Cl)c2ccccc2)cc1` (stereo unspecified), the activation is 1.69% (inactive).

Turning to `COc1cc(N2CCCC2)c(OC)cc1/C=C(/C#N)c1cccc(Br)c1`, the activation was 34.6% (active).

For `Fc1ccc(-n2ncc3c(Nc4ccc(Oc5ccccc5)cc4)ncnc32)cc1`, the activation was 0.314% (inactive).

In the case of `Cc1ccc2c(c1)N(C(=O)CCC(=O)NCc1ccccc1F)CC(C)O2` (stereo unspecified), the activation was 1.03% (inactive).

With `CCOC(=O)c1[nH]c(C)c(CCC(=O)NCc2ccccc2C)c1C`, the activation was -0.942% (inactive).

Turning to `CCCOc1ccc(-c2cccc(NS(=O)(=O)c3ccccc3)c2)nn1`, the activation is -0.134% (inactive).

For the compound `CCOC(=O)c1cc(NC(=O)SCC(=O)O)c(C)nc1C`, the activation is 1.84% (inactive).

As to `O=C(NC(=S)N1CCc2ccccc21)c1ccco1`, the activation is 1.7% (inactive).

On to `O=C(NCCCc1ccccc1)c1ccc2c(c1)sc1nc(-c3ccc(F)cc3)cn12`, for which the activation was 1.38% (inactive).

Regarding `COc1ccc(CCNC(=O)CCCn2c(=O)c3ccccc3n(Cc3ccc(C)cc3)c2=O)cc1OC`, the activation was -2.01% (inactive).

For `Cc1cc(NC(=O)c2ccc(-c3ccc(Cl)cc3)o2)cc(-c2nc3ncccc3o2)c1O`, the activation is -0.471% (inactive).

Take `COc1cccc(-n2ccn(CC(=O)NCc3ccc(C)cc3)c(=O)c2=O)c1`: the activation is 14.3% (inactive).

As to `CCOc1ccc(NC(=O)Cn2cc(C(=O)c3ccc(C)cc3)c(=O)c3cc4c(cc32)OCCO4)cc1`, the activation is 4.93% (inactive).

In the case of `O=C(NC(=S)Nc1ccc(Cl)cc1Cl)C1CC1`, the activation was 1.23% (inactive).

In the case of `O=C(/C=C/c1ccccc1)Nc1cc(-c2nc3cc(Cl)ccc3o2)ccc1Cl`, the activation is -1.26% (inactive).

`COc1ccccc1S(=O)(=O)c1c(C)cc(C)[nH]c1=O`: the activation is 3.01% (inactive).

Regarding `CCN(CC(=O)Nc1ccc2c(c1)OCO2)S(=O)(=O)c1ccccc1`, the activation is 2.93% (inactive).

`CC(C)CC(NS(=O)(=O)c1ccc2c(c1)oc(=O)n2C)C(=O)NCc1ccccc1Cl` (stereo unspecified): the activation is 3.12% (inactive).

As for `Cc1ccc(C(=O)NC2CCN(C#N)CC2)cc1`, the activation is -0.099% (inactive).

In the case of `Cc1cc2oc(C(=O)N(Cc3ccc(Cl)cc3)Cc3ccco3)c(C)c2cc1Cl`, the activation is 18.5% (inactive).

As to `CCC(Oc1ccccc1)C(=O)NCc1cccnc1` (stereo unspecified), the activation was 1.93% (inactive).

As for `Cc1ccc(S(=O)(=O)N2[C@@H](c3cccc(Cl)c3)C(C(=O)O)=CC[C@H]2c2ccc(Cl)c(Cl)c2)cc1`, the activation was 43.2% (active).

Take `CC(C)(c1ccccc1)c1ccc(OCCN2CCCC2)cc1`: the activation is 35.8% (active).

For the compound `CNCC[C@H](Oc1ccc(C(F)(F)F)cc1)c1ccccc1`, the activation is 111% (active).

In the case of `CCn1cc(C(=O)N2CCN(c3cc(Cl)ccc3C)CC2)c(=O)c2cc(S(=O)(=O)N3CCCC3)ccc21`, the activation was -0.309% (inactive).

On to `COc1ccc(S(=O)(=O)Nc2cccc3cccnc23)c(N)c1`, for which the activation was 4.45% (inactive).

Regarding `O=C(NCCc1c[nH]c2ccccc12)c1cc2ccccc2oc1=O`, the activation is 4.67% (inactive).

Turning to `O=C(CCc1cn(Cc2ccc(F)cc2)c2ccccc12)NC1CCCCC1`, the activation was 4.91% (inactive).

With `CCn1c(CN2CCC(C)CC2)nc2cc(NC(=O)c3ccccc3[N+](=O)[O-])ccc21`, the activation was 0.209% (inactive).

On to `CCn1cc(CN2CCC(C(=O)Nc3cccc(-c4cccc(Cl)c4)c3)CC2)c(C)n1`, for which the activation was 17.5% (inactive).

Consider `CCOc1ccc(S(=O)(=O)Nc2ccc3oc4c(c3c2)CC(C)CC4)cc1` (stereo unspecified), for which the activation was 8.18% (inactive).

For the compound `Cc1ccc(Cl)cc1N1CCN(C(=O)c2cccc3c(=O)c(C)c(-c4ccccc4)oc23)CC1`, the activation was 34.3% (active).

In the case of `O=S(=O)(c1ccc(OCC(O)CN2CCN(c3ccccc3Cl)CC2)cc1)N1CCOCC1` (stereo unspecified), the activation was 105% (active).

For the compound `CCOC(=O)C1CCN(C(=O)CSc2c3c(nc4ccc(Cl)cc24)CCCC3)CC1`, the activation is 3.05% (inactive).

Turning to `CCOC(=O)c1ccc(NC(=O)CCS(=O)(=O)c2ccc(C)cc2)cc1`, the activation was 1.55% (inactive).

In the case of `CC(C)c1ccc(NS(=O)(=O)c2ccc3[nH]cc(C(=O)NC4CCCC4)c(=O)c3c2)cc1`, the activation is 5.71% (inactive).

As for `Cn1c(=O)[nH]c(=O)c2c1nc(NCCc1ccccc1)n2Cc1ccc(F)cc1`, the activation was -2.2% (inactive).

`Cc1ccc(Cl)cc1N1CCN(C(=O)c2cn(C)c3ccc(S(=O)(=O)N(C)C4CCCCC4)cc3c2=O)CC1`: the activation was 3.27% (inactive).

On to `O=S(=O)(NC1CCCCC1)c1ccc(F)c2ccccc12`, for which the activation is 102% (active).

In the case of `CCOc1ccccc1CNCc1c(C(=O)O)c(C)n(Cc2ccc(C)cc2)c1C`, the activation is 3.68% (inactive).

With `O=S(=O)(Nc1cccc2cccnc12)c1cccc2cccnc12`, the activation was 23.3% (inactive).

Take `CCCN(C(=O)Cn1cc(S(=O)(=O)N2CCN(c3ccccc3F)CC2)c2ccccc2c1=O)c1cccc(C)c1`: the activation was 5.13% (inactive).

Regarding `Cc1c(Cl)cccc1-c1ccc(CNCCCSc2nnnn2C)o1`, the activation is 68.7% (active).

For the compound `COc1ccc(CNc2nc(-c3ccc(Cl)cc3)cc(C(F)(F)F)n2)cc1`, the activation was 41.5% (active).

Take `CCC(=O)Nc1ccc2nc(SCC(=O)N3CCc4ccccc43)sc2c1`: the activation is 4.11% (inactive).

For the compound `COc1ccc(OCC(O)CNCCNc2nccc(C(F)(F)F)n2)cc1` (stereo unspecified), the activation is 1.81% (inactive).

For `Cc1cccc(OCC(O)Cn2c(=N)n(CCN3CCOCC3)c3ccccc32)c1` (stereo unspecified), the activation is 0.333% (inactive).

Take `Cc1ccc(Cn2c(=O)n(Cc3nc(-c4ccccc4)no3)c(=O)c3cc4c(cc32)OCO4)cc1`: the activation was -0.256% (inactive).

With `COc1ccc(-n2cc(CNC3CCOCC3)c(-c3cccc(F)c3)n2)cc1`, the activation was 14.3% (inactive).

On to `CN(C)c1ccc(C(CNS(=O)(=O)c2cc(F)ccc2F)N2CCOCC2)cc1` (stereo unspecified), for which the activation was 5.52% (inactive).

For `Cc1cccc(-n2c(C)cc(/C=N\NC(=O)c3cccs3)c2C)c1`, the activation was 36.3% (active).

Regarding `Cc1ccc2c(=O)c(C(=O)c3ccc(Cl)cc3)cn(CC(=O)NC3CCCCC3)c2n1`, the activation was 1.93% (inactive).

In the case of `O=C(NCCN1C(=O)S/C(=C\c2cccnc2)C1=O)c1ccc(S(=O)(=O)N2CCCC2)cc1`, the activation is 1.07% (inactive).

On to `CC1=C(c2ccc(C)cc2)S(=O)(=O)NC1=NCCCN1CCN(c2cc(C)ccc2C)CC1`, for which the activation was 6.19% (inactive).

On to `Cc1cccc2cc3c(N)c(C(=O)N4CCCc5ccccc54)sc3nc12`, for which the activation is 60.4% (active).

For the compound `COc1ccc(S(=O)(=O)c2c(Nc3cccc(Cl)c3)sc(C(=O)c3ccccc3)c2N)cc1`, the activation is 75.8% (active).

Consider `CCc1nccn1S(=O)(=O)c1cc(Br)ccc1Br`, for which the activation was -0.03% (inactive).

For the compound `CCc1c(C)sc(NC(=O)c2ccc(Br)o2)c1C(=O)OC`, the activation was 32.9% (active).

Turning to `Cc1nn(CCOc2ccccc2)c(=O)n1-c1ccccc1F`, the activation is 1.91% (inactive).

Turning to `CN(C)c1ccc(NC(=O)CSc2nc(-c3ccco3)cc(C(F)(F)F)n2)cc1`, the activation is -0.482% (inactive).

As to `COc1ccc(C(CNCC(=O)Nc2ccccc2F)N(C)C)cc1` (stereo unspecified), the activation was 0.114% (inactive).

With `COc1ccc(C(=O)C2CCCN(C(=O)c3cnsn3)C2)c(C)c1` (stereo unspecified), the activation is 2.63% (inactive).
